SMILES strings stand for the structures. Values without a mark were called inactive.

For the test, the system named is Toxoplasma gondii RH 2F1 tachyzoites (intracellular in HFF). Put plainly: parasite survival relative to DMSO control; higher = less antiparasitic activity, active = 20 or less. The conditions noted are these: 1 µM; 72 h. As to the method:
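Primary single-dose screen of the MMV Pandemic Response Box at 1 uM against T. gondii RH-2F1 (beta-galactosidase) tachyzoites in HFF cells, 72 h at 37 C. Parasite growth read by CPRG absorbance at 570 nm and normalised to DMSO-treated infected controls (% survival); pyrimethamine was the reference drug. The paper calls at least 80% inhibition a hit.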
With `CCNC(=O)Nc1cn2c(-c3ncc(CC)cn3)cc(-c3cccnc3)cc2n1`, the parasite survival is 34.6%.
With `N[C@@H]1CN(c2c(F)cc3c(=O)c(C(=O)O)cn([C@@H]4C[C@@H]4F)c3c2Cl)CC12CC2` the figure was 51.8%; with `O=C(/C=C/n1cnc(-c2cc(C(F)(F)F)cc(C(F)(F)F)c2)n1)NNc1cnccn1`, 20.8%; with `CCc1ccc(C2CC(C(F)(F)F)n3ncc(C(=O)NCc4ccc(OC)cc4)c3N2)cc1` (stereo not given), 25.4%.
As to `CCN1CCN(Cc2nc3ccc([N+](=O)[O-])cc3c(=O)n2-c2ccccc2F)CC1`, the parasite survival was 59.6%.
Then `CC(C)(C)c1cccc(-c2nc3cc(C(=N)N)ccc3[nH]2)c1O`, with 50.5%.
Then `O=c1ccc2ncc(=O)n3c2n1CC3CN1CCC(NCc2cc3c(cn2)OCCC3)CC1` (stereo not given), with 44.7%; and `OCCCCn1cnc2c(O)nc(NCc3ccc(Cl)c(Cl)c3)nc21`, with 59.7%.
With `CCCC1(C2CC2)c2cc(Cl)ccc2NC(=O)N1C` (stereo not given) the figure was 70.4%; with `C[Si]1(C)CCN(Cc2cc(-c3ccc(Cl)cc3)n(-c3ccc(Cl)cc3)n2)CC1`, 13.7% (active).
On to `O=[N+]([O-])c1cn(Cc2nc(O)nc(O)c2Br)cn1`, for which the parasite survival was 58.1%.
For the compound `O=C(Nc1cccc(C2=NCCN2)c1)c1ccc(-c2ccc(C(=O)Nc3cccc(C4=NCCN4)c3)cc2)cc1`, the parasite survival is 22.1%.
With `Nc1nc(O)c(Br)c(-c2cccc(Cl)c2)n1` the figure was 63.8%.
For `CN(C)c1[nH]c(=O)ncc1F`, the parasite survival was 36.6%.
With `O=C(CP(=O)(O)O)NCCc1cccc(Oc2ccccc2)c1` the figure was 40.8%.
With `CC(=N)N1CC[C@H](SC2=C(C(=O)O)N3C(=O)[C@@H]([C@@H](C)O)[C@H]3C2)C1` the figure was 53.7%; with `COc1ccccc1NC(=O)c1ccccc1Sc1ccc([N+](=O)[O-])cc1`, 52%.
Then `COC1CC2CCC(C)C(O)(O2)C(=O)C(=O)N2CCCCC2C(=O)OC(C(C)CC2CCC(OCCO)C(OC)C2)CC(=O)C(C)/C=C(\C)C(O)C(OC)C(=O)C(C)CC(C)/C=C/C=C/C=C/1C` (stereo not given), with 56.8%.
Consider `C=C(C)[C@@H]1CC[C@]2(C(=O)O)CC[C@]3(C)[C@H](CC[C@@H]4[C@@]5(C)CC[C@H](O)C(C)(C)[C@@H]5CC[C@]43C)[C@@H]12`, for which the parasite survival was 46.6%.
For `Cc1cccc(CC(=O)N[C@H]2CCOC2=O)c1`, the parasite survival is 38.3%.
With `Clc1cc2nc(C3CCNCC3)n(Cc3ccc(CNCCc4c[nH]cn4)cc3)c2cc1Cl` the figure was 66.5%; with `CCc1c(O)nc2ccc(F)cc2c1OCC1CCC1`, 41%; with `O=C(NNC(=S)Nc1ccc(Cl)cc1)c1ccncc1`, 65%.
Then `O=C1c2cccc3cccc(c23)C(=O)N1CC1CO1` (stereo not given), with 51.9%; and `CC(C)Nc1ncnc2c1cnn2-c1ccc(Cl)cc1`, with 58.2%; and `O=C(NC(=O)N1CCCc2ccccc21)c1cccc(Cl)c1`, with 28.3%.
Then `CCOc1ccc(/C=N/NC(=O)C2CC2c2ccc(C(C)(C)C)cc2)cc1OCC` (stereo not given), with 51.6%.
With `Cc1ccc(Oc2ccccc2-c2csc(N=C3NCCCN3)n2)c(C)c1`, the parasite survival is 30.1%.
With `C[C@H](c1cccc2ccccc12)N(C)Cc1ccccc1` the figure was 44.4%; with `CC(C)(C)c1ccc(C(Cn2cccc(C(F)(F)F)c2=O)NC2Cc3ccccc3C2)cc1` (stereo not given), 51.5%.
With `O=c1cc(NCCCN[C@@H]2CCOc3c(Br)cc(Br)cc32)[nH]c2ccsc12` the figure was 30.7%; with `Cc1cc(CCCOc2c(C)cc(-c3noc(C(F)(F)F)n3)cc2C)on1`, 67.2%.
With `COc1ccc2sc3c(c2c1)NC(C)CNC3=O` (stereo not given) the figure was 6.94% (active); with `CC(C)/N=c1\cc2n(-c3ccc(Cl)cc3)c3ccccc3nc-2cc1Nc1ccc(Cl)cc1`, 4.63% (active); with `O=C(c1ccccc1)N1CCN(c2ccccc2NC(=O)C(Cl)(Cl)Cl)CC1`, 63.4%.
As to `Nc1nc(NC2Cc3ccc(F)cc3C2)nc(N2CCCCC2)n1` (stereo not given), the parasite survival was 41.9%.
With `O[C@@](Cn1cnnn1)(c1ccc(F)cc1F)C(F)(F)c1ccc(-c2ccc(OCC(F)(F)F)cc2)cn1` the figure was 28.8%.
With `Cc1c[nH]c(=O)nc1NCc1ccccc1` the figure was 49.9%.
For the compound `N#Cc1cc([N+](=O)[O-])ccc1Oc1ccccc1Cl`, the parasite survival is 69%.
With `CCc1cc(Nc2cc(=O)n(CCN3CCN(C(=O)c4ccccc4)CC3)c(=O)[nH]2)ccc1C` the figure was 26%.

Values taken from the supplement of paper PMC10941209.
